Source: the supplement of paper PMC13380429

Experiments:
[1] = test system: Vero E6 infected with SARS-CoV-2; assay: morphology score (similarity to uninfected cells); higher = more like uninfected cells; conditions: 24 h
[2] = test system: Vero E6 infected with SARS-CoV-2; assay: SARS-CoV-2 infection rate relative to infected DMSO; higher = more infection, active = 60 or less; conditions: 24 h

| SMILES | morphology score [1] | SARS-CoV-2 infection rate [2] |
| --- | --- | --- |
| C=C1/C(=C\C=C2/CCC[C@]3(C)[C@@H]([C@H](C)CCCC(C)(C)O)CC[C@@H]23)C[C@@H](O)C[C@@H]1O [calcitriol] (10 µM) | 0.098 | 108% (inactive) |
| CCc1cc(C(C)=O)c(O)cc1OCCCCCC(C)(C)c1nn[nH]n1 (10 µM) | 0.0736 | 100% (inactive) |
| CNCC(O)c1ccc(O)c(O)c1 (racemic) [DL-Adrenaline] (10 µM) | 0.188 | 109% (inactive) |
| CC(=O)NO [acetohydroxamic-acid] (10 µM) | -0.0513 | 106% (inactive) |
| CCc1nc(C)ccc1O [emoxipin] (10 µM) | 0.143 | 99.5% (inactive) |
| CCCC[C@H]1C(=O)N(c2ccccc2)N(c2ccc(O)cc2)C1=O [oxyphenbutazone] (0.833333 µM) | 0.131 | 102% (inactive) |
| CNC(=O)c1ccc(Nc2ncc(C(F)(F)F)c(NCc3nccnc3N(C)S(C)(=O)=O)n2)cc1 [defactinib] (0.833333 µM) | 0.0478 | 100% (inactive) |
| CCC(C)C(C(=O)OCC[N+](C)(CC)CC)c1ccccc1 (stereo not drawn) [valethamate] (10 µM) | 0.0952 | 95% (inactive) |
| Nc1ccc(S(=O)(=O)Nc2nccs2)cc1 [sulfathiazole] (10 µM) | 0.0413 | 114% (inactive) |
| CC[N+](CC)(CCCNC1=CC(=O)C(NCCC[N+](CC)(CC)Cc2ccccc2)=CC1=O)Cc1ccccc1 [benzoquinonium-dibromide] (10 µM) | -0.00889 | 113% (inactive) |
| COc1cc(OC)c(C(=O)CCCCN2CCC3(CC2)NC(=O)NC3=O)cc1NS(=O)(=O)c1ccc(C(F)(F)F)cc1 (10 µM) | 0.222 | 93% (inactive) |
| CC(C)[C@H]1c2ccc(F)cc2CC[C@@]1(CCN(C)CCCc1nc2ccccc2[nH]1)OC(=O)C1CC1 (0.833333 µM) | 0.0422 | 98% (inactive) |
| CCc1[nH]c(=O)[nH]c1C(=O)c1ccncc1 [piroximone] (10 µM) | 0.142 | 100% (inactive) |
| NCCCC(O)(P(=O)(O)O)P(=O)(O)O [alendronate] (10 µM) | 0.102 | 110% (inactive) |
| Cc1cccc(/C=C/c2ccccc2)n1 (10 µM) | 0.0753 | 98% (inactive) |
| CC(C)NCCCn1c(Sc2cc3c(cc2I)OCO3)nc2c(N)ncnc21 (0.833333 µM) | 0.255 | 96.5% (inactive) |
| c1ccc(CCCN2CCN(CCOC(c3ccccc3)c3ccccc3)CC2)cc1 (10 µM) | 0.239 | 94% (inactive) |
| CC(C)(C)NC[C@H](O)c1ccc(O)cc1Cl [meluadrine] (10 µM) | 0.0145 | 94% (inactive) |
| O=C(O)CCCC[C@@H]1SC[C@@H]2NC(=O)N[C@@H]21 [biotin] (10 µM) | -0.0202 | 108% (inactive) |
| CCCC(=O)N1CCCN(c2nc(N)c3cc(OC)c(OC)cc3n2)CC1 [bunazosin] (10 µM) | 0.0754 | 108% (inactive) |
| COc1cccc(-c2ccc([C@@H](Oc3cc(-c4ccc(C[C@H](N)C(=O)O)cc4)nc(N)n3)C(F)(F)F)cc2)c1 (10 µM) | 0.0975 | 102% (inactive) |
| CCCCCNC(=N)N/N=C/c1c[nH]c2ccc(OC)cc12 [tegaserod] (10 µM) | 0.0727 | 100% (inactive) |
| CC(=O)N(CC(C)C(=O)O)c1c(I)cc(I)c(N)c1I (stereo not drawn) [iocetamic-acid] (10 µM) | 0.0591 | 97% (inactive) |
| C[C@H]1O[C@@H](O[C@H]2[C@@H](O)C[C@H](O[C@H]3[C@@H](O)C[C@H](O[C@H]4CC[C@@]5(C)[C@H](CC[C@@H]6[C@@H]5C[C@@H](O)[C@]5(C)[C@@H](C7=CC(=O)OC7)CC[C@]65O)C4)O[C@@H]3C)O[C@@H]2C)C[C@H](O)[C@@H]1O [digoxin] (0.833333 µM) | -0.256 | 98% (inactive) |
| CC[C@@]1([C@H]2O[C@H]([C@H]3O[C@@](O)(CO)[C@H](C)C[C@@H]3C)C[C@H]2C)CC[C@H]([C@@]2(C)CC[C@]3(C[C@H](O)[C@@H](C)[C@@H]([C@H](C)[C@H](OC)[C@@H](C)C(=O)O)O3)O2)O1 (10 µM) | 0.556 | 39% (active) |
| Nc1sc2c(c1C(=O)c1ccc(Cl)cc1)CCCC2 (10 µM) | 0.0676 | 96.5% (inactive) |
| Nc1nc(O)c2nc(Br)n([C@@H]3O[C@@H]4COP(=O)(O)O[C@H]4[C@H]3O)c2n1 [8-bromo-cGMP] (10 µM) | 0.0521 | 97% (inactive) |
| CCC1=C[C@@H]2CN3CCc4c([nH]c5ccccc45)[C@@](C(=O)OC)(C2)[C@@H]13 [catharanthine] (10 µM) | 0.119 | 110% (inactive) |
| C[C@H](CCC(=O)O)[C@H]1CC[C@H]2[C@@H]3C(=O)C[C@@H]4CC(=O)CC[C@]4(C)[C@H]3CC(=O)[C@]12C [dehydrocholate-acid] (10 µM) | 0.231 | 94.8% (inactive) |
